Measured values from PubChem BioAssay (NCATS).
Inconclusive results are not listed. Where a call stands in place of a potency, no number is given. The source made the active and inactive calls. Calls come from the whole dose curve; as a rule, active = well fitted inhibition curve with a large enough effect; inconclusive = small, poorly fitted or top-dose-only effect; inactive = flat fitted curve, though single readings scatter.

tested on: N140; test: qHTS profiling for inhibitors of Plasmodium falciparum proliferation (AID 504749); note: nearly all actives have a fitted effect of over 60% in size; settings: P. falciparum in erythrocytes, SYBR Green DNA, 72 h; series mostly up to 28.7 µM
Summary of the method: (§1)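 Each compound contacts P. falciparum-infected red blood cells for 72 h at 37 C; lysis buffer (Tris, EDTA, saponin, Triton X, SYBR Green I) is added and fluorescence measured next morning; values normalized to controls.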
Potency is the fitted concentration of half-maximal effect.

Compound	Potency
CC(=O)Nc1ncc([N+](=O)[O-])s1	inactive
C#C[C@]1(O)CC[C@H]2[C@@H]3CCc4cc(OC)ccc4[C@H]3CC[C@@]21C	inactive
CC(=O)Nc1ccc(CC(=O)O)cc1	inactive
COc1ccc(-c2cc(C(F)F)nn2-c2ccc(S(N)(=O)=O)cc2)cc1F	inactive
Nc1ccc(S(=O)(=O)Nc2cnc3ccccc3n2)cc1	inactive
CCCCCCCCCCCCCCCCO	inactive
Cc1cccc(C)c1NC(=O)CN1CCCC1	inactive
C[N+]1(CC2COC(c3ccccc3)(C3CCCCC3)O2)CCCCC1 (stereo unspecified)	11.2 µM (active)
CCCCNc1ccc(C(=O)OCCOCCOCCOCCOCCOCCOCCOCCOCCOC)cc1	inactive
NC(=S)N/N=C/c1cccnc1	inactive
O=C(O)P(=O)(O)O	inactive
c1ccc(CC2=NCCN2)cc1	inactive
COc1ccc2c(c1)c1c3n2CCN(C)C3=NCC1	inactive
O=C(O)C1(C(=O)O)CCC1.[NH2-].[NH2-].[Pt+2]	inactive
COc1cc(C(=S)N2CCOCC2)ccc1O	inactive
O=C(O)C(Cc1cc(I)c(O)c(I)c1)c1ccccc1 (stereo unspecified)	inactive
COP(=O)(OC)OC(c1ccc(Cl)cc1)P(=O)(OC)OC (stereo unspecified)	inactive
CCCCNC(=O)NS(=O)(=O)c1ccc(N)cc1	inactive
CC(=O)Nc1ccc(OCC(O)CNC(C)C)cc1 (stereo unspecified)	inactive

Compound	Potency
CCCCCCCCOc1ccc(C(=O)c2ccccc2)c(O)c1	inactive
CCOc1ccccc1OCCN[C@H](C)Cc1ccc(OC)c(S(N)(=O)=O)c1	inactive
NS(=O)(=O)c1cc(C(=O)O)cc(N2CCCC2)c1Oc1ccccc1	inactive
CCCCc1cc2ccccc2c(OCCN(C)C)n1	inactive
CNCCc1ccccn1	inactive
CC(=O)NC(=O)c1ccccc1O	inactive
CCNC(=O)NCc1cccc(Cl)c1	inactive
CCc1oc2ccccc2c1C(=O)c1cc(Br)c(O)c(Br)c1	inactive
CC(C)Cn1cnc2c1c(=O)n(C)c(=O)n2C	inactive
CCCCCCCCCCCCCC[N+](C)(C)Cc1ccccc1	8.91 µM (active)
CCN(CC)CCNC(=O)c1cc(Br)c(N)cc1OC	inactive
CCNC(=O)/C=C/c1cccc(Br)c1	inactive
NC(=O)c1ccccc1O	inactive
Nc1ccc(S(=O)(=O)NCc2ccccc2)cc1	inactive
Cc1cc(NS(=O)(=O)c2ccc(N)cc2)nc(C)n1	inactive
C#C[C@]1(O)CC[C@H]2[C@@H]3CCC4=Cc5oncc5C[C@]4(C)[C@H]3CC[C@@]21C	inactive
CC(=O)Oc1ccc(C)cc1	inactive
NC(=O)n1c(O)c(C(=O)c2cccs2)c2cc(Cl)ccc21	inactive
CCN1/C(=C/C=C/c2sc3ccccc3[n+]2CC)Sc2ccccc21	0.251 µM (active)

tested on: P93_24; test: as above; settings: P. falciparum in erythrocytes, SYBR Green DNA, 72 h; series mostly up to 28.7 µM
Summary of the method: as §1

Compound	Potency
CC(=O)Nc1ncc([N+](=O)[O-])s1	inactive
C#C[C@]1(O)CC[C@H]2[C@@H]3CCc4cc(OC)ccc4[C@H]3CC[C@@]21C	inactive
CC(=O)Nc1ccc(CC(=O)O)cc1	inactive
COc1ccc(-c2cc(C(F)F)nn2-c2ccc(S(N)(=O)=O)cc2)cc1F	inactive
Nc1ccc(S(=O)(=O)Nc2cnc3ccccc3n2)cc1	inactive
CCCCCCCCCCCCCCCCO	inactive
Cc1cccc(C)c1NC(=O)CN1CCCC1	inactive
C[N+]1(CC2COC(c3ccccc3)(C3CCCCC3)O2)CCCCC1 (stereo unspecified)	6.31 µM (active)
CCCCNc1ccc(C(=O)OCCOCCOCCOCCOCCOCCOCCOCCOCCOC)cc1	inactive
NC(=S)N/N=C/c1cccnc1	inactive
O=C(O)P(=O)(O)O	inactive
c1ccc(CC2=NCCN2)cc1	inactive
COc1ccc2c(c1)c1c3n2CCN(C)C3=NCC1	inactive
O=C(O)C1(C(=O)O)CCC1.[NH2-].[NH2-].[Pt+2]	inactive
COc1cc(C(=S)N2CCOCC2)ccc1O	inactive
O=C(O)C(Cc1cc(I)c(O)c(I)c1)c1ccccc1 (stereo unspecified)	inactive
COP(=O)(OC)OC(c1ccc(Cl)cc1)P(=O)(OC)OC (stereo unspecified)	inactive
CCCCNC(=O)NS(=O)(=O)c1ccc(N)cc1	inactive
CC(=O)Nc1ccc(OCC(O)CNC(C)C)cc1 (stereo unspecified)	inactive

Compound	Potency
CCCCCCCCOc1ccc(C(=O)c2ccccc2)c(O)c1	inactive
CCOc1ccccc1OCCN[C@H](C)Cc1ccc(OC)c(S(N)(=O)=O)c1	inactive
NS(=O)(=O)c1cc(C(=O)O)cc(N2CCCC2)c1Oc1ccccc1	inactive
CCCCc1cc2ccccc2c(OCCN(C)C)n1	inactive
CNCCc1ccccn1	inactive
CC(=O)NC(=O)c1ccccc1O	inactive
CCNC(=O)NCc1cccc(Cl)c1	inactive
CCc1oc2ccccc2c1C(=O)c1cc(Br)c(O)c(Br)c1	inactive
CC(C)Cn1cnc2c1c(=O)n(C)c(=O)n2C	inactive
CCCCCCCCCCCCCC[N+](C)(C)Cc1ccccc1	7.94 µM (active)
CCN(CC)CCNC(=O)c1cc(Br)c(N)cc1OC	inactive
CCNC(=O)/C=C/c1cccc(Br)c1	inactive
NC(=O)c1ccccc1O	inactive
Nc1ccc(S(=O)(=O)NCc2ccccc2)cc1	inactive
Cc1cc(NS(=O)(=O)c2ccc(N)cc2)nc(C)n1	inactive
C#C[C@]1(O)CC[C@H]2[C@@H]3CCC4=Cc5oncc5C[C@]4(C)[C@H]3CC[C@@]21C	inactive
CC(=O)Oc1ccc(C)cc1	inactive
NC(=O)n1c(O)c(C(=O)c2cccs2)c2cc(Cl)ccc21	inactive
CCN1/C(=C/C=C/c2sc3ccccc3[n+]2CC)Sc2ccccc21	0.112 µM (active)
